The values below come from PubChem BioAssay (Tox21).

Each structure is given as a SMILES string. Values without a mark were called inactive. Records with an inconclusive call do not appear. Active and inactive are the calls of the source. Calls follow the shape of the full dose curve.
% is scaled to controls: 0 for no effect and ±100 for the full control effect.

In the first test the target is Acetylcholinesterase (Homo sapiens) (UniProt P22303). Briefly: Acetylcholinesterase (AChE) small molecule antagonists: colormetric cell-based qHTS assay (AID 1347395). Also: nearly all actives have a fitted effect of over 30% in size. Also: potency is read from the fitted curve at half-maximal effect. Conditions: SH-SY5Y cells AChE activity, colorimetric (Ellman); series mostly up to 115 µM; activity, negative = inhibition: at the top concentration. In outline: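 Colorimetric read-out: DTNB detects thiocholine released when cellular AChE in SH-SY5Y cells hydrolyses acetylthiocholine. Cells attached overnight, received compound for 30 min at 37 C, then substrate mix for 90 min at 37 C.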
Sequence of Acetylcholinesterase (Homo sapiens) (P22303 whole entry, looked up): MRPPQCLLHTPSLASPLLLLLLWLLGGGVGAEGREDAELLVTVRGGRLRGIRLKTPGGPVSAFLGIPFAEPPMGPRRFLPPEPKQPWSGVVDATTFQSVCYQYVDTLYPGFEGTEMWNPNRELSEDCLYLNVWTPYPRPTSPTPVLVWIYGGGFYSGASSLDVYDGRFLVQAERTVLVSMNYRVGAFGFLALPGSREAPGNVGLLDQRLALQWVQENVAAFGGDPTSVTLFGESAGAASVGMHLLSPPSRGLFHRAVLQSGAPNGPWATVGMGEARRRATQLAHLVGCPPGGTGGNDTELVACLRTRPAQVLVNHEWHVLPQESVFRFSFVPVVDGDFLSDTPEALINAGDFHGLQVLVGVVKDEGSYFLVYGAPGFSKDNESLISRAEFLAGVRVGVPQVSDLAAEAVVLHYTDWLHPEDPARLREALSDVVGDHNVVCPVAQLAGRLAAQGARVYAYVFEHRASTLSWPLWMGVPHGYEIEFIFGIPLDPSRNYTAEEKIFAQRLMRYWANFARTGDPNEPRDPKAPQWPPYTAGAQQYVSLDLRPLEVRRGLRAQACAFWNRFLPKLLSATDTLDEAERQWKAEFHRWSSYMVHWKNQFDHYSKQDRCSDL
For `CC1(C)O[C@@H]2C[C@H]3[C@@H]4CCC5=CC(=O)C=C[C@]5(C)[C@H]4[C@@H](O)C[C@]3(C)[C@]2(C(=O)CO)O1`, the “activity, negative = inhibition” value is 3.43% [at 52.9 µM].

Take `CCCCC(CC)COCCCN` (stereo not given): the “activity, negative = inhibition” value is -3%.

In the case of `Oc1ccc(/C=C/c2cc(O)cc(O)c2)cc1`, the Potency entry was “inactive”.

For the compound `CCCCCCCCC=O`, the “activity, negative = inhibition” value was 1.04%.

`NC(=O)c1ccc([N+](=O)[O-])cc1Cl`: the Potency entry is “inactive”.

As to `Oc1ccc(Cc2ccccc2O)cc1`, the Potency result was “inactive”.

As for `CN1C(C(=O)Nc2ccccn2)=C(O)c2ccccc2S1(=O)=O`, the Potency result was “inactive”.

Turning to `C=CC(=O)OCCOCCOCC`, the “activity, negative = inhibition” value is 13.9%.

On to `CCCCCCCCCCCCCC(=O)OC(C)C`, for which the Potency result is “inactive”.

On to `CC(C)c1ccc(C(=O)N=C(N)N)cc1S(C)(=O)=O`, for which the compound was classed as inactive.

On to `Nc1cc([N+](=O)[O-])ccc1O`, for which the Potency entry was “inactive”.

As for `O=C(O)c1cc(-c2ccccc2)nc2ccccc12`, the Potency entry is “inactive”.

For the compound `Cn1nnc2c(C(N)=O)ncn2c1=O`, the “activity, negative = inhibition” value is 3.87% [at 52.9 µM].

As for `CC(C)CCCC(=O)O`, the “activity, negative = inhibition” value was 0.876%.

On to `O=[N+]([O-])c1ccc(CCO)cc1`, for which the “activity, negative = inhibition” value was -2.55%.

In the case of `CCCC1C(CC)=CC(CC)=CN1c1ccccc1` (stereo not given), the “activity, negative = inhibition” value was -7.41%.

As to `COc1ccc(C(=O)CC(=O)c2ccc(C(C)(C)C)cc2)cc1`, the “activity, negative = inhibition” value is 2.13%.

As for `NC(N)=NS(=O)(=O)c1ccc(N)cc1`, the “activity, negative = inhibition” value is 0.969% [at 52.9 µM].

For `CN1CCN(N)CC1`, the “activity, negative = inhibition” value is 3.88% [at 52.9 µM].

As to `C=CC(=O)NC(C)(C)CS(=O)(=O)O`, the Potency entry is “inactive”.

In the case of `Nc1ccccc1N`, the “activity, negative = inhibition” value is 2.02%.

As to `CCCCC(CC)COC(=O)CCCCC(=O)OCc1ccccc1` (stereo not given), the “activity, negative = inhibition” value is 2.33%.

Consider `CCN(CC)CCSC(=O)C(c1ccccc1)c1ccccc1`, for which the “activity, negative = inhibition” value was -1.43% [at 52.9 µM].

In the case of `CNC(=O)N(c1ccccc1)c1ccccc1`, the “activity, negative = inhibition” value is -0.293%.

Take `CN(C)CCN1CCOCC1`: the “activity, negative = inhibition” value is 0.519%.

As to `C1CSCCS1`, the “activity, negative = inhibition” value was 0.511%.

On to `CC(C)CC(=O)OCc1ccccc1`, for which the “activity, negative = inhibition” value was 0.505%.

Take `CC(C)C(=O)OCc1ccccc1`: the “activity, negative = inhibition” value is 2.08%.

As to `CC(NCCC(c1ccccc1)c1ccccc1)c1ccccc1` (stereo not given), the “activity, negative = inhibition” value is 0.969% [at 52.9 µM].

Consider `CC(=O)OCCOC(C)=O`, for which the Potency entry was “inactive”.

Consider `CCOC(=O)C1=C(C)NC(C)=C(C(=O)OC)C1c1cccc(Cl)c1Cl` (stereo not given), for which the “activity, negative = inhibition” value is -4.95% [at 52.9 µM].

As to `C=CCc1cc(OC)c(O)c(C(=O)NCCO)c1`, the “activity, negative = inhibition” value was -1.5% [at 52.9 µM].

Take `CC(C=O)c1ccccc1` (stereo not given): the “activity, negative = inhibition” value was 0.679%.

On to `OCCOCC#CCOCCO`, for which the “activity, negative = inhibition” value was 0.242%.

For the compound `N#CCC(=O)NN`, the “activity, negative = inhibition” value is -1.06% [at 52.9 µM].

`CNS(=O)(=O)c1cc(C(=O)N2CCC(CCN3C4CCC3CC(n3c(C)nc5ccccc53)C4)(c3cccc(F)c3)CC2)c(Cl)cc1F` (stereo not given): the Potency was 8.94 µM (active).

On to `N#Cc1nc(Cl)c(Cl)c(Cl)c1Cl`, for which the “activity, negative = inhibition” value is -12.5%.

For `CCCc1c(OCCCCc2nn[nH]n2)ccc(C(C)=O)c1O`, the Potency result was “inactive”.

Regarding `CC(=O)SC[C@@H](C)C(=O)N1CCC[C@H]1C(=O)N[C@@H](Cc1ccccc1)C(=O)O`, the “activity, negative = inhibition” value is 0.536% [at 52.9 µM].

Consider `C/C=C/C=C/CO`, for which the “activity, negative = inhibition” value is 1.57%.

For another test the target is unchanged. Briefly: Acetylcholinesterase (AChE) small molecule antagonists: enzyme-based qHTS assay (AID 1347397). Also: nearly all actives have a fitted effect of over 55% in size. The note with it: Potency: AChE enzyme activity inhibition; outcome: AChE enzyme activity inhibition; series mostly up to 115 µM; activity change, negative = inhibition: at the top concentration. In outline: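 Tox21 library chemicals are tested in qHTS format against recombinant human AChE. The enzyme, dispensed at 50 mU/mL, sits with compound for 30 min at room temperature. A DTNB–acetylthiocholine cocktail follows, and colour is read after 10 min.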
Consider `CC1(C)O[C@@H]2C[C@H]3[C@@H]4CCC5=CC(=O)C=C[C@]5(C)[C@H]4[C@@H](O)C[C@]3(C)[C@]2(C(=O)CO)O1`, for which the “activity change, negative = inhibition” value was 0.787% [at 53 µM].

Regarding `CCCCC(CC)COCCCN` (stereo not given), the “activity change, negative = inhibition” value is -0.393%.

On to `Oc1ccc(/C=C/c2cc(O)cc(O)c2)cc1`, for which the Potency result was “inactive”.

`CCCCCCCCC=O`: the “activity change, negative = inhibition” value was -2.89%.

On to `NC(=O)c1ccc([N+](=O)[O-])cc1Cl`, for which the Potency result was “inactive”.

As to `Oc1ccc(Cc2ccccc2O)cc1`, the Potency entry is “inactive”.

`CN1C(C(=O)Nc2ccccn2)=C(O)c2ccccc2S1(=O)=O`: the Potency result was “inactive”.

With `C=CC(=O)OCCOCCOCC`, the “activity change, negative = inhibition” value is 2.46%.

`CCCCCCCCCCCCCC(=O)OC(C)C`: the Potency result is “inactive”.

As to `CC(C)c1ccc(C(=O)N=C(N)N)cc1S(C)(=O)=O`, the result was inactive.

For the compound `Nc1cc([N+](=O)[O-])ccc1O`, the Potency entry is “inactive”.

On to `O=C(O)c1cc(-c2ccccc2)nc2ccccc12`, for which the Potency entry is “inactive”.

In the case of `Cn1nnc2c(C(N)=O)ncn2c1=O`, the “activity change, negative = inhibition” value is 0% [at 53 µM].

Regarding `CC(C)CCCC(=O)O`, the “activity change, negative = inhibition” value is 0.256%.

On to `O=[N+]([O-])c1ccc(CCO)cc1`, for which the “activity change, negative = inhibition” value was 0.38%.

Consider `CCCC1C(CC)=CC(CC)=CN1c1ccccc1` (stereo not given), for which the “activity change, negative = inhibition” value is -2.1%.

Consider `COc1ccc(C(=O)CC(=O)c2ccc(C(C)(C)C)cc2)cc1`, for which the Potency result was “inactive”.

For `NC(N)=NS(=O)(=O)c1ccc(N)cc1`, the “activity change, negative = inhibition” value is 1.37% [at 53 µM].

With `CN1CCN(N)CC1`, the “activity change, negative = inhibition” value was -1.25% [at 53 µM].

`C=CC(=O)NC(C)(C)CS(=O)(=O)O`: the Potency entry was “inactive”.

For the compound `Nc1ccccc1N`, the Potency entry is “inactive”.

In the case of `CCCCC(CC)COC(=O)CCCCC(=O)OCc1ccccc1` (stereo not given), the “activity change, negative = inhibition” value was -0.441%.

Take `CCN(CC)CCSC(=O)C(c1ccccc1)c1ccccc1`: the “activity change, negative = inhibition” value is -0.268% [at 53 µM].

On to `CNC(=O)N(c1ccccc1)c1ccccc1`, for which the “activity change, negative = inhibition” value was -3.33%.

As for `CN(C)CCN1CCOCC1`, the “activity change, negative = inhibition” value is 0.505%.

Turning to `C1CSCCS1`, the “activity change, negative = inhibition” value is 0.545%.

Regarding `CC(C)CC(=O)OCc1ccccc1`, the “activity change, negative = inhibition” value was 0.555%.

Regarding `CC(C)C(=O)OCc1ccccc1`, the “activity change, negative = inhibition” value was -0.539%.

With `CC(NCCC(c1ccccc1)c1ccccc1)c1ccccc1` (stereo not given), the “activity change, negative = inhibition” value is -4.85% [at 53 µM].

In the case of `CC(=O)OCCOC(C)=O`, the Potency entry was “inactive”.

As for `CCOC(=O)C1=C(C)NC(C)=C(C(=O)OC)C1c1cccc(Cl)c1Cl` (stereo not given), the “activity change, negative = inhibition” value is -2.02% [at 53 µM].

With `C=CCc1cc(OC)c(O)c(C(=O)NCCO)c1`, the “activity change, negative = inhibition” value is 3.77% [at 53 µM].

In the case of `CC(C=O)c1ccccc1` (stereo not given), the “activity change, negative = inhibition” value was 0.407%.

`OCCOCC#CCOCCO`: the “activity change, negative = inhibition” value was -0.516%.

With `N#CCC(=O)NN`, the “activity change, negative = inhibition” value was 1.79% [at 53 µM].

`CNS(=O)(=O)c1cc(C(=O)N2CCC(CCN3C4CCC3CC(n3c(C)nc5ccccc53)C4)(c3cccc(F)c3)CC2)c(Cl)cc1F` (stereo not given): the “activity change, negative = inhibition” value is -21.8%.

For the compound `N#Cc1nc(Cl)c(Cl)c(Cl)c1Cl`, the “activity change, negative = inhibition” value was -0.162%.

With `CCCc1c(OCCCCc2nn[nH]n2)ccc(C(C)=O)c1O`, the Potency result is “inactive”.

As to `CC(=O)SC[C@@H](C)C(=O)N1CCC[C@H]1C(=O)N[C@@H](Cc1ccccc1)C(=O)O`, the “activity change, negative = inhibition” value was 0.825% [at 53 µM].

For `C/C=C/C=C/CO`, the “activity change, negative = inhibition” value is -0.624%.
